Records with an inconclusive call do not appear. Active and inactive are the calls of the source. Calls come from the whole dose curve; as a rule, active = well fitted curve in the direction sought with a large enough effect; inconclusive = small, poorly fitted or top-dose-only effect, or effect the other way, or another doubt; inactive = no such curve, though single readings can be large or run the other way.
The molecules below were run against Alpha-galactosidase A (Homo sapiens) (UniProt P06280) (assay: Confirmation of Inhibitors of Human alpha-Galactosidase Using Spleen Homogenate). Conditions: alpha-galactosidase enzyme activity; series mostly up to 56.2 µM.
Chain of Alpha-galactosidase A (Homo sapiens) (P06280 32-429 limits assumed): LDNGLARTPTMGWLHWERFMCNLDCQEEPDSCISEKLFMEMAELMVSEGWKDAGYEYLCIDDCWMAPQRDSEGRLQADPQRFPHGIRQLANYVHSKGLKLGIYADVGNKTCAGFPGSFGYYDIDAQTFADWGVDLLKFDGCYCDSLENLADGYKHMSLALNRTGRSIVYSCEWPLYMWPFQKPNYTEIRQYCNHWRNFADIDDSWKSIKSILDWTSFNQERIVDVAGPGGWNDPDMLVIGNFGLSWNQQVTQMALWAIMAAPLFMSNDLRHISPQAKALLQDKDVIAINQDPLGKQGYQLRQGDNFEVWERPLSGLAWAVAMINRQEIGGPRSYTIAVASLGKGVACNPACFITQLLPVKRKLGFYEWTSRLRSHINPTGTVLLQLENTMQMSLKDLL
Source text: NIH Chemical Genomics Center [NCGC]
NIH Molecular Libraries Probe Production Centers Network [MLPCN]
Assay Submitter (PI): Wei Zheng
Alpha-galactosidase is a homodimeric glycoprotein that hydrolyzes the terminal alpha-galactosyl moieties from glycolipids and glycoproteins. Deficiency of this enzyme results in Fabry Disease with progressive accumulation of globotriaosylceramide and other glycosphingolipids in vascular endothelial cells that causes renal failure, myocardial infarction and stroke, and premature death in patients. It has been reported that the improper folding and trafficking of alpha-galactosidase resulting from genetic mutations may account for a significant number of Fabry patients. […] We optimized this alpha-galactosidase assay in 1536-well plate format for identification of novel small molecule inhibitors or activators with structures other than the sugar analogs in order to develop new pharmacological chaperones. In particular, this assay is directed towards discovering compounds active in more natural setting, tissue homogenate, that may have been missed by screens of the purified enzyme under more stringent conditions. This assay attempted to confirm hits from the primary screening.
NCGC Assay Protocol Summary:
This is a fluorogenic enzyme assay with 4-methylumbelliferyl-alpha-D-galactopyranoside as the substrate and human spleen homogenate containing alpha-galactosidase as the enzyme preparation. Upon hydrolysis of this fluorogenic substrate, the resulting product, 4-methylumbelliferone (which excites at 365 nm and emits at 440 nm) can be detected by a fluorescence plate reader. Data were normalized to the controls for basal activity (without enzyme) and 100% activity (with enzyme). The AC50 values were determined from concentration-response data modeled with the standard Hill equation.
Assay buffer: 50 mM citric acid (titrated with potassium phosphate to pH 5.0), 0.01% Tween-20 (pH 5.0 is an optimal condition for this enzyme assay)
1536-well assay protocol for the alpha-galactosidase from human spleen homogenate:
(1) Add 2 ul/well spleen homogenate (1 ug)
(2) Add 23 nL compounds in DMSO solution. The final titration was 0.5 nM to 58 uM.
(3) Add 2 ul of substrate (1 mM final)
(4) Incubate at 37C for 40 min
(5) Add 2 ul stop solution (1M NaOH and 1M Glycine mixture, pH 10)
(6) Detect the assay plate in a ViewLux plate reader (PerkinElmer) with Ex=365 nm and Em=440nm.
Keywords: Alpha-galactosidase, Fabry Disease, pharmacological chaperone, chaperone therapy, high throughput screening, alpha- galactosidase inhibitor, MLSMR, MLSCN, NIH Roadmap, qHTS and NCGC

Row | SMILES | outcome
1 | Cc1cc(/C=C2/C(=O)NC(=O)N(Cc3ccco3)C2=O)c(C)n1-c1ccc(C(=O)O)cc1 | inactive
2 | O=C(O)c1ccccc1-c1c2cc(Br)c(=O)cc-2oc2[c]([Hg])c(O)c(Br)cc12 | inactive
3 | Cc1cc(C(=O)CS(=O)(=O)c2ccc(F)cc2)cc(C)c1OC(=O)N(C)C | inactive
4 | Cc1ccc2c(CN3CC=C(c4ccccc4)CC3)cc(=O)oc2c1C | inactive
5 | CC(=O)Nc1ccc(OC(=O)c2ccccc2N)cc1 | inactive
6 | O=c1[nH]c(CN2CC=C(c3ccccc3)CC2)nc2scc(-c3cccs3)c12 | inactive
7 | COc1ccc(Cc2nccc3cc(OC)c(OC)cc23)cc1OC | inactive
8 | O[C@H]1[C@H](O)[C@@H](O)CN2CC[C@H](O)[C@H]12 | inactive
9 | Cc1cc(/C=C2\C(=O)NC(=O)N(c3ccc(F)cc3)C2=O)c(C)n1-c1ccc(C(=O)O)cc1 | inactive
10 | CCCCC/C=C\C/C=C\C/C=C\C/C=C\CCCC(=O)NCCCC(=O)O | inactive
11 | Cc1[nH]c2ccccc2c1C1=CCNCC1 | inactive
12 | CC(=O)[O][Hg][c]1ccccc1 | inactive
13 | CCOc1ccc2cc(C#N)c(=O)oc2c1 | inactive
14 | OC[C@@H]1[C@@H](O)[C@H](O)[C@H]2[C@@H](O)CCN21 | inactive
15 | C/C=C(/C)C(=O)O[C@H]1C(C)=C2C([C@@H]1OC(=O)CCCCCCC)[C@@](C)(OC(C)=O)C[C@@H](OC(=O)CCC)[C@@]1(O)[C@H]2OC(=O)[C@@]1(C)O (stereo partly drawn) | inactive
16 | C/C(O)=C(/C#N)C(=O)Nc1cc(Br)ccc1Br | inactive
17 | O[C@@H]1[C@H](O)[C@H]2[C@@H](O)CCN2C[C@@H]1O | inactive
18 | CC(C)(C)c1cc(C=C(C#N)C#N)cc(C(C)(C)C)c1O | inactive
